For assay [1], the target named is T1, Tyrosine-protein kinase ITK/TSK (Homo sapiens) (UniProt Q08881).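 Note: values are mean percent inhibition of ITK from the GSK PKIS screen.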
T1 sequence (whole entry): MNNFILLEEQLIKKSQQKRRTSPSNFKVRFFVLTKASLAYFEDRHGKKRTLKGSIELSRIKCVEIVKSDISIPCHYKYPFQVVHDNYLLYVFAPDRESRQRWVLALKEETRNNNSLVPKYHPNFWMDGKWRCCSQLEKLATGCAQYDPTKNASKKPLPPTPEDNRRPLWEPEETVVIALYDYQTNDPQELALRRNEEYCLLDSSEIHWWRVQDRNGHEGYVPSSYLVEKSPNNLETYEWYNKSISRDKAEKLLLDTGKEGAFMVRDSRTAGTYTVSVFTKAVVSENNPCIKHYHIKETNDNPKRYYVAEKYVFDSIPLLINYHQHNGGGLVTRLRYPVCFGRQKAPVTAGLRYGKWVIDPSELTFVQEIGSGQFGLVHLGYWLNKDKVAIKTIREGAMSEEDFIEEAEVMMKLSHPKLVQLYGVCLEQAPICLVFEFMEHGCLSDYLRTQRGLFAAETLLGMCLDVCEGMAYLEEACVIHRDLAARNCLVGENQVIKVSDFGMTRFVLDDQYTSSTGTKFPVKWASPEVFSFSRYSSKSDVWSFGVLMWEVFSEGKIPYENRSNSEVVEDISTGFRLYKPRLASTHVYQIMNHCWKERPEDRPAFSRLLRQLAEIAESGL
The conditions noted are these: at 1 µM.

The target in assay [2] is Tyrosine-protein kinase JAK1 (Homo sapiens) (UniProt P23458). The conditions noted are these: at 0.1 µM.
The target is the same in assay [3]. To be noted: at 1 µM.
In assay [4] the target is Tyrosine-protein kinase JAK2 (Homo sapiens) (UniProt O60674). The conditions noted are these: at 0.1 µM.
The target is the same in assay [5]. To be noted: at 1 µM.
Assay [6] has as its target T2, Tyrosine-protein kinase JAK3 (Homo sapiens) (UniProt P52333).
T2 sequence (whole entry): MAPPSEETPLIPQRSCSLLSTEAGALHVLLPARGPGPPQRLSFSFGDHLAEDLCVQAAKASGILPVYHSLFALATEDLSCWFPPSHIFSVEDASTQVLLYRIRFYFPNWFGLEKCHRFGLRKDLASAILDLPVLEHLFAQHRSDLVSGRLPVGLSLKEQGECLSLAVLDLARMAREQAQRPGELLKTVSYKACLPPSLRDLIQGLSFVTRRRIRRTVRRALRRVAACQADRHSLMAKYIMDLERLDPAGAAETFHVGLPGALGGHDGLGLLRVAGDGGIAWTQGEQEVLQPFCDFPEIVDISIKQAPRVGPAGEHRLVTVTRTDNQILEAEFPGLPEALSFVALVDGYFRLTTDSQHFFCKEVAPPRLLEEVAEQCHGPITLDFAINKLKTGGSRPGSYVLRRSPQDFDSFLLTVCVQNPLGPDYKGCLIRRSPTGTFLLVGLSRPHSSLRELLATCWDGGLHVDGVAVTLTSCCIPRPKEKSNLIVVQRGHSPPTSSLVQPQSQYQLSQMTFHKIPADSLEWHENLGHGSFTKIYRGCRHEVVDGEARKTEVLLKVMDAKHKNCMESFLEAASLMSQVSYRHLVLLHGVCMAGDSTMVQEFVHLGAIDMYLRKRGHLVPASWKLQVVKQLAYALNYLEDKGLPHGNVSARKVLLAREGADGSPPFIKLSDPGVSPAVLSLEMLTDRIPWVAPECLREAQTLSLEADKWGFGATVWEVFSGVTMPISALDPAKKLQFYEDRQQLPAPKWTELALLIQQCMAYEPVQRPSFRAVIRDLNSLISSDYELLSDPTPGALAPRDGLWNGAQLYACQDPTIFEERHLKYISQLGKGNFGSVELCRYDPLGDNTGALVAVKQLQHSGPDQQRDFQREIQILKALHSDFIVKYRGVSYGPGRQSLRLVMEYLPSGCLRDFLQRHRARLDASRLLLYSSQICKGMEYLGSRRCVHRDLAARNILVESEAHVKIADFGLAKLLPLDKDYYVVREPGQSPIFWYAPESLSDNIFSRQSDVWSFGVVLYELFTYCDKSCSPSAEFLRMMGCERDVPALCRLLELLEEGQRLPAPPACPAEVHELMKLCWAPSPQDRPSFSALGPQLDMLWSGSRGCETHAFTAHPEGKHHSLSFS
The conditions noted are these: at 0.1 µM.

Assay [7] addresses T2, Tyrosine-protein kinase JAK3 (Homo sapiens). To be noted: at 1 µM.
For assay [8], the target named is Vascular endothelial growth factor receptor 2 (Homo sapiens) (UniProt P35968). To be noted: at 0.1 µM.
Assay [9] shares this target. The conditions noted are these: at 1 µM.
The target in assay [10] is Mast/stem cell growth factor receptor Kit (Homo sapiens) (UniProt P10721). The conditions noted are these: at 0.1 µM.
The target is the same in assay [11]. The conditions noted are these: at 1 µM.
In assay [12] the test system is Mast/stem cell growth factor receptor Kit (Homo sapiens), P10721 [D816V]. To be noted: at 0.1 µM.
The test system is the same in assay [13]. To be noted: at 1 µM.
For assay [14], the system named is Mast/stem cell growth factor receptor Kit (Homo sapiens), P10721 [T670I]. The conditions noted are these: at 0.1 µM.
For assay [15] the test system is unchanged. To be noted: at 1 µM.
Assay [16] deals with Mast/stem cell growth factor receptor Kit (Homo sapiens), P10721 [V560G]. To be noted: at 0.1 µM.
Assay [17] shares this test system. The conditions noted are these: at 1 µM.
The target of assay [18] is Tyrosine-protein kinase Lck (Homo sapiens) (UniProt P06239). The conditions noted are these: at 0.1 µM.
Assay [19] has the same target. The conditions noted are these: at 1 µM.
Assay [20] deals with Leukocyte tyrosine kinase receptor (Homo sapiens) (UniProt P29376). To be noted: at 0.1 µM.
Sequence of Leukocyte tyrosine kinase receptor (Homo sapiens) (P29376 whole entry): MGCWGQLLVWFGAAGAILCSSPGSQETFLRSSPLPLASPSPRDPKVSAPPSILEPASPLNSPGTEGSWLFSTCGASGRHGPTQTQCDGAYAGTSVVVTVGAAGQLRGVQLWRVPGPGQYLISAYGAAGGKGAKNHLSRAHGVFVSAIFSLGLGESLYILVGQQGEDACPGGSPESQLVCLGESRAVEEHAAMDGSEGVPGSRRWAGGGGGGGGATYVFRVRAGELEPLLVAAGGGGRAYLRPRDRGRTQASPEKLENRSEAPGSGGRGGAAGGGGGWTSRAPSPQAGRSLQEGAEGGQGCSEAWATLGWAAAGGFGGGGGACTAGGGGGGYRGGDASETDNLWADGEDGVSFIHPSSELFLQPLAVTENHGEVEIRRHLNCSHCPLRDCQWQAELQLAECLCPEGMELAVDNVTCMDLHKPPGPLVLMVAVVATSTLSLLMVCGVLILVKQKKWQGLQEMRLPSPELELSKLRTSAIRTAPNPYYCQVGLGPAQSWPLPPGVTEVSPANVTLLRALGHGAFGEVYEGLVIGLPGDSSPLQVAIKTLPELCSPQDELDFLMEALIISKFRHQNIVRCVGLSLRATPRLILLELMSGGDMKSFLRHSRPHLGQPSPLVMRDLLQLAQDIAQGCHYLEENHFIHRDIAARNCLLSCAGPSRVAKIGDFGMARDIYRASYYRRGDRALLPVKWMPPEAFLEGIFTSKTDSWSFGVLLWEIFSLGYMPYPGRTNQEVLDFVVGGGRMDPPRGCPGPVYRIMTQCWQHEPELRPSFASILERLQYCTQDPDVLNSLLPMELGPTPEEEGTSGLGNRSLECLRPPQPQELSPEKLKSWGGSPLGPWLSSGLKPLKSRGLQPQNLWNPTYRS

Sequence of Tyrosine-protein kinase Lck (Homo sapiens) (P06239 2-509 limits assumed): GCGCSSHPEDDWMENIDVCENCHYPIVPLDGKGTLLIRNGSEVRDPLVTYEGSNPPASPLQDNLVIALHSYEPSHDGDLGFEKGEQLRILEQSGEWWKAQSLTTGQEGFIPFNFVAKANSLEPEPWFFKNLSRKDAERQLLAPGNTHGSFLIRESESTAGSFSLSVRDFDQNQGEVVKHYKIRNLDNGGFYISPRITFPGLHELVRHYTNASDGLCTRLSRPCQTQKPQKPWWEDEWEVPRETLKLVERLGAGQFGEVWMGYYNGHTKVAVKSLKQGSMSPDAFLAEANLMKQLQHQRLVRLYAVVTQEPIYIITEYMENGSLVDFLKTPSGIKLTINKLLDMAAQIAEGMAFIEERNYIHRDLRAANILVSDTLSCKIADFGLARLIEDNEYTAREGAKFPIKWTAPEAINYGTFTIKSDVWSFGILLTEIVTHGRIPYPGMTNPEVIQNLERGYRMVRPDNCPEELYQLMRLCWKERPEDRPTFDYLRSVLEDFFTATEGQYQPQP
Sequence of Mast/stem cell growth factor receptor Kit (Homo sapiens), P10721 [V560G] (P10721 whole entry V560G): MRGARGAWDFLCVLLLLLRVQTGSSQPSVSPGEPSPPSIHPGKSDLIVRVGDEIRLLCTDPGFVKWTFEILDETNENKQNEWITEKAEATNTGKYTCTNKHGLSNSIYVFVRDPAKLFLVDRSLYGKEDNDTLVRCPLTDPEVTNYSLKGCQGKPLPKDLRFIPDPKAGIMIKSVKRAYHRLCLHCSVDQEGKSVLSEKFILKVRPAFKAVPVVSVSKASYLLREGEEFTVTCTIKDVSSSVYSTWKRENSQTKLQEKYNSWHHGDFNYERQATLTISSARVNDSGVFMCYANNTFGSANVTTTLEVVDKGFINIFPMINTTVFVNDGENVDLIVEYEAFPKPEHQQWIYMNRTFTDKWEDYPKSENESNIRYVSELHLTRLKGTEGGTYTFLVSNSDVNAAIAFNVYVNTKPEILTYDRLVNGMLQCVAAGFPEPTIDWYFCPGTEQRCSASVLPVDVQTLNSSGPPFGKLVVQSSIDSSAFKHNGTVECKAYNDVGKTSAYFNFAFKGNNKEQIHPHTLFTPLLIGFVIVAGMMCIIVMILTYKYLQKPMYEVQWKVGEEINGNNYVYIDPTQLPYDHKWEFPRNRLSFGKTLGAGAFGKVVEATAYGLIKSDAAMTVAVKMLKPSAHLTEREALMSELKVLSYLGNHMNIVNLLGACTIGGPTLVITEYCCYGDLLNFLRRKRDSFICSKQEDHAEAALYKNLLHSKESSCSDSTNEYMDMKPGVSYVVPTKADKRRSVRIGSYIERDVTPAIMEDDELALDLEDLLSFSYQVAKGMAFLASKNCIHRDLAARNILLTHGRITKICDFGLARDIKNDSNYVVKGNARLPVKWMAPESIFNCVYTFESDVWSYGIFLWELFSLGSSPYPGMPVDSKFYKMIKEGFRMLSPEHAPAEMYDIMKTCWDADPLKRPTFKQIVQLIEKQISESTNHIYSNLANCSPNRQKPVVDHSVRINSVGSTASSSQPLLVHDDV
Sequence of Mast/stem cell growth factor receptor Kit (Homo sapiens), P10721 [D816V] (P10721 whole entry D816V): as the sequence (P10721 whole entry V560G) above, with G560V, D816V counted along it
Sequence of Tyrosine-protein kinase JAK2 (Homo sapiens) (O60674 whole entry): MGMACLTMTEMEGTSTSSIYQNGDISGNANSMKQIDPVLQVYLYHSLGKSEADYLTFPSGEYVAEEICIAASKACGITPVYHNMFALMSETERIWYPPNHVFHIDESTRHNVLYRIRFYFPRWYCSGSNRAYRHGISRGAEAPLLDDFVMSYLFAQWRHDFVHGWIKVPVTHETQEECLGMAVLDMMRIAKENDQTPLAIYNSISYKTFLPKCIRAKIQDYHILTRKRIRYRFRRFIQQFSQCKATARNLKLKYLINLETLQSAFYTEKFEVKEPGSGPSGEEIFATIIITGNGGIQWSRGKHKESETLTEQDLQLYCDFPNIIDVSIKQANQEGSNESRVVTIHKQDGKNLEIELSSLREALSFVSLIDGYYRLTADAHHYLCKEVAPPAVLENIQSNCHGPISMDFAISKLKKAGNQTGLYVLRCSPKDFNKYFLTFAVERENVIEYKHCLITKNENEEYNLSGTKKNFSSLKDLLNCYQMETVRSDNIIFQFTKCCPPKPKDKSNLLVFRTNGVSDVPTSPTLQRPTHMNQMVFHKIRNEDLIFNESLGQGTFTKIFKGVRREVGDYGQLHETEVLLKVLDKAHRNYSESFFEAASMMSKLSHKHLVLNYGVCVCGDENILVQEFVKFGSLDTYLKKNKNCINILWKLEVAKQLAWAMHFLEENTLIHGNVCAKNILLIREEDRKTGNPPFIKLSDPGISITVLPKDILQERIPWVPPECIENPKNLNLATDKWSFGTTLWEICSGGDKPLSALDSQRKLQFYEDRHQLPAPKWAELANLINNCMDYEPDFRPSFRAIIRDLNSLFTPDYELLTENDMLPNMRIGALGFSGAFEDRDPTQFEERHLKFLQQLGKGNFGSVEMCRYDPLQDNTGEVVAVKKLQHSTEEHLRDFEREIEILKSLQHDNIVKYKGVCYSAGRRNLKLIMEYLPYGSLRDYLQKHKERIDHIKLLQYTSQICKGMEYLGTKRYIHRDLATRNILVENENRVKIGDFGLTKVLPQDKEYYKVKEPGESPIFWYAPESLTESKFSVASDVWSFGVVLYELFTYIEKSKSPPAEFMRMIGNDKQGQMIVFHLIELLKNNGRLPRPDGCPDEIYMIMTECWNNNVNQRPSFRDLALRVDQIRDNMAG
Sequence of Mast/stem cell growth factor receptor Kit (Homo sapiens), P10721 [T670I] (P10721 whole entry T670I): as the sequence (P10721 whole entry V560G) above, with G560V, T670I counted along it
Sequence of Vascular endothelial growth factor receptor 2 (Homo sapiens) (P35968 whole entry): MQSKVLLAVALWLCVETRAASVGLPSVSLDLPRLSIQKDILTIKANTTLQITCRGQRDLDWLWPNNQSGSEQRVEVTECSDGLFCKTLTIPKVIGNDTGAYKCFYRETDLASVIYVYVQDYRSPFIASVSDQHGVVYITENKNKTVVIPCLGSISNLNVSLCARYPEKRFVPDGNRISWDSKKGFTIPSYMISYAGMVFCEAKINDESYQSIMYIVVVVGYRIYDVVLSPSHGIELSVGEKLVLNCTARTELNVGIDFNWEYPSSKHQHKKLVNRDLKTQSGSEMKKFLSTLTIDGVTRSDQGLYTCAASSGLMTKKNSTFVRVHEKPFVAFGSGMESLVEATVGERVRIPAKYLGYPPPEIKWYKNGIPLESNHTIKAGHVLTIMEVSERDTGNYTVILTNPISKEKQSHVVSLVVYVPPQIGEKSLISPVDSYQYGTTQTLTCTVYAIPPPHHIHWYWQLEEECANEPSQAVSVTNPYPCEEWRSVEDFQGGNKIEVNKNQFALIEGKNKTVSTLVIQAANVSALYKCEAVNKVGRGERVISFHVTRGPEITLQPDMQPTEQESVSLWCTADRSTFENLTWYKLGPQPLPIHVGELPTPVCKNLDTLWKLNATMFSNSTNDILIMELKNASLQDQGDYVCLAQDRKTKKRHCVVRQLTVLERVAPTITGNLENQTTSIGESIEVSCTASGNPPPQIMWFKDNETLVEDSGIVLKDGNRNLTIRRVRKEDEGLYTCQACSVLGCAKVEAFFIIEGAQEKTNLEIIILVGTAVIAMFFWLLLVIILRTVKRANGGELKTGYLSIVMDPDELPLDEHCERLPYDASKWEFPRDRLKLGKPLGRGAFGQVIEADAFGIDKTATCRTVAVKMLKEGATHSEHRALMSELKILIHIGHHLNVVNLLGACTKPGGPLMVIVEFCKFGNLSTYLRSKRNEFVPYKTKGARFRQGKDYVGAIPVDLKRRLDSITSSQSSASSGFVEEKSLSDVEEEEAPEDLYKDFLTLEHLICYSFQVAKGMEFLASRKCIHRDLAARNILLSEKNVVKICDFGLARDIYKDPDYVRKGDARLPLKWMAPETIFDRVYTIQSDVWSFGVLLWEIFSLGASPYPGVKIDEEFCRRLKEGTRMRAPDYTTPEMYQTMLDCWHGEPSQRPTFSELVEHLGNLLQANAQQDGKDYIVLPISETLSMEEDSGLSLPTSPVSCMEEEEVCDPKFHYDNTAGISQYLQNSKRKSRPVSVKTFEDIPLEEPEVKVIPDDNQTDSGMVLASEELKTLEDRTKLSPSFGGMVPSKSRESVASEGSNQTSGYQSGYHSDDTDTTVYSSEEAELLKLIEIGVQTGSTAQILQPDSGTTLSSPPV
Sequence of Mast/stem cell growth factor receptor Kit (Homo sapiens) (P10721 whole entry): as the sequence (P10721 whole entry V560G) above, with G560V counted along it

For `CCS(=O)(=O)c1ccc(OC)c(Nc2ncc(-c3cccc(OC)c3)o2)c1`, the inhibition (commonly the relative decrease from the control value, in per cent) in assay [1] is 5.9%; in [2], -0.79%; in assay [3], -4.39%; in assay [4], 0.87%; in [5], 1.58%; in [6], -1.19%. For the same compound, the inhibition in [7] turned out to be 5.85%; in assay [8] it was 48.4%; in assay [9] it was 73.2%; in [10], 73.4%; in assay [11], 97%; in [12], 0.77%. In addition, the inhibition in [13] was 7.53%; in [14], 10.8%; in assay [15], 67.6%; in assay [16], 3.11%; in [17], 38.3%; in assay [18] it was 11.7%. For the same compound, the inhibition stood at 47.6% in [19] and 1.67% in assay [20].
As for `Nc1nccc(-c2c(-c3ccc(F)cc3)ncn2CCCN2CCOCC2)n1`, the inhibition in assay [1] was 2.18%; in [2], 2.73%; in [3], 17.8%; in assay [4], 1.23%; in [5], 0.43%; in [6], -0.85%. In addition, the inhibition is -0.57% in [7]; 4.12% in assay [8]; 11.2% in [9]; 3.2% in [10]; 11.4% in [11]; 5.23% in [12]. Besides, the inhibition in [13] is 5.35%; in [14], 5%; in assay [15], 0.35%; in [16], -0.56%; in [17], 1.5%; in assay [18], 2.05%. The inhibition was 7.4% in [19] and 2.33% in [20].
For `CN(C)c1cc2c(Nc3ccc4c(cnn4Cc4ccccc4)c3)ncnc2cn1`, the inhibition was 0.99% in assay [1]; 3.23% in assay [2]; -0.82% in [3]; 0.91% in [4]; 2.18% in [5]; -0.53% in [6]. For the same compound, the inhibition in assay [7] turned out to be 0.54%; in assay [8] it was 4.41%; in assay [9] it was 18.2%; in assay [10], 3.49%; in assay [11], 3.38%; in [12] it was 4.89%. Moreover, the inhibition is 2.07% in assay [13]; 3.06% in [14]; -0.32% in assay [15]; -2.8% in assay [16]; 2.75% in assay [17]; 5.16% in [18]. Moreover, the inhibition was 22.6% in [19] and 1.81% in assay [20].
In the case of `CS(=O)(=O)Nc1cccc(-c2ccc3c(NC(=O)C4CC4)n[nH]c3c2)c1`, the inhibition in assay [1] was 1.71%; in assay [2], 0.09%; in [3] it was 0.48%; in assay [4], 0.43%; in assay [5], 1.32%; in assay [6], -0.13%. Further, the inhibition was 2.96% in [7]; 1.1% in [8]; 7.91% in assay [9]; -1.41% in [10]; -3.67% in assay [11]; 1.45% in assay [12]. Also, the inhibition in assay [13] was 0.35%; in [14], -1.01%; in assay [15] it was -2.29%; in assay [16] it was 0.19%; in assay [17] it was 0.6%; in [18], 1.99%. Further, the inhibition was determined as 6.14% in [19] and 1.68% in assay [20].
On to `ON=C1CCc2cc(-c3nc(C4CCNCC4)[nH]c3-c3ccncc3)ccc21`, for which the inhibition was 0.87% in [1]; -0.79% in [2]; 0.05% in assay [3]; -0.01% in assay [4]; 0.28% in [5]; -1.58% in [6]. Further, the inhibition in assay [7] was 3.17%; in [8], 1.06%; in [9], 4.49%; in assay [10] it was -3%; in assay [11], -4.25%; in assay [12] it was 2.66%. Besides, the inhibition in assay [13] was 5.8%; in assay [14], -0.79%; in [15], -1.23%; in [16] it was -2.31%; in assay [17] it was -1.75%; in assay [18] it was 0.93%. Further, the inhibition in [19] was determined as 6.86%; in assay [20], 1.01%.
Turning to `CN(C)CCCn1c(-c2nonc2N)nc2cnccc21`, the inhibition in assay [1] was 0.92%; in [2] it was 4.69%; in [3], 6.17%; in assay [4], 1.25%; in assay [5], 0.79%; in [6], -1.68%. Further, the inhibition was -0.27% in assay [7]; 4.41% in [8]; 8.24% in assay [9]; 2.22% in assay [10]; 3.91% in assay [11]; 4.66% in assay [12]. In addition, the inhibition in [14] is 2.49%; in [15], 0.58%; in [16] it was -1.36%; in assay [17], -1.19%; in assay [18], 2.27%; in assay [19], 4.6%. The inhibition in assay [20] turned out to be 3.86%.
